Compounds without any hit were thinned out: in the full panel of roughly 83,000, 20% have a hit.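 Note: values are percent growth. 100 is the growth of untreated cells, values between 100 and 0 indicate rising inhibition; between -100 and 0 indicates cell death.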 A number with no mark means an inactive call. Activity calls are given as the source filed them. How the source made its calls: active means growth percent below 10; inactive means the rest.
Tests used:
Test in all cases: NCI-60 one-dose screen, 48 h (100 = growth as untreated, 0 = no growth, -100 = all killed)
Details in all cases: 10 µM unless noted
NCI-H23 lung = tested on: NCI-H23 lung
NCI-H226 lung = tested on: NCI-H226 lung
NCI-H322M lung = tested on: NCI-H322M lung
HOP-62 NSCLC = tested on: HOP-62 NSCLC
NCI-H460 lung = tested on: NCI-H460 lung
HOP-92 NSCLC = tested on: HOP-92 NSCLC
NCI-H522 lung = tested on: NCI-H522 lung
A549/ATCC NSCLC = tested on: A549/ATCC NSCLC
786-0 renal = tested on: 786-0 renal
COLO 205 colon = tested on: COLO 205 colon
DU-145 prostate = tested on: DU-145 prostate
K-562 leukemia = tested on: K-562 leukemia
MALME-3M melanoma = tested on: MALME-3M melanoma
MDA-MB-231 breast = tested on: MDA-MB-231 breast
RXF 393 renal = tested on: RXF 393 renal
SF-268 CNS = tested on: SF-268 CNS
SF-295 CNS = tested on: SF-295 CNS
SF-539 CNS = tested on: SF-539 CNS
UACC-257 melanoma = tested on: UACC-257 melanoma
M14 melanoma = tested on: M14 melanoma

| Compound | growth (NCI-H23 lung) | growth (NCI-H226 lung) | growth (NCI-H322M lung) | growth (HOP-62 NSCLC) | growth (NCI-H460 lung) | growth (HOP-92 NSCLC) | growth (NCI-H522 lung) | growth (A549/ATCC NSCLC) | growth (786-0 renal) | growth (COLO 205 colon) | growth (DU-145 prostate) | growth (K-562 leukemia) | growth (MALME-3M melanoma) | growth (MDA-MB-231 breast) | growth (RXF 393 renal) | growth (SF-268 CNS) | growth (SF-295 CNS) | growth (SF-539 CNS) | growth (UACC-257 melanoma) | growth (M14 melanoma) |
| --- | --- | --- | --- | --- | --- | --- | --- | --- | --- | --- | --- | --- | --- | --- | --- | --- | --- | --- | --- | --- |
| COc1cc(-c2nc3occn3c2-c2ccnc(NCCCNS(=O)(=O)c3ccccc3)n2)ccc1F | 45.6% | 18.4% | 78.3% | 73.9% | 47.8% | 63.4% | 26.6% | 38% | 63.8% | 28.8% | 52.5% | 26.5% | 18.4% | 45.1% | 48.6% | 52.8% | 46% | 78.8% | 41.4% | 17.2% |
| CCOC(=O)n1cc(-c2nonc2-c2cn(C)c3ccccc23)c2ccccc21 | 55% | 75.4% | 44% | 34.5% | 14.5% | 54.4% |  | 40.1% | 48% | 24.3% | 57.2% | 11.2% | 41% | 46% | 63.5% | 54% | 27.8% | 21.9% | 68.9% | 21.5% |
| Cc1ncc(C(=O)Nc2ccc(CN3CCN(C)CC3)c(C(F)(F)F)c2)cc1C#Cc1cnc(N)c2ccncc12 | -65% (active) | -5.01% (active) | -32.5% (active) | -54.8% (active) | -65.5% (active) | -52.2% (active) |  | -40.4% (active) | -45% (active) | -84.1% (active) | -50.5% (active) | -32.5% (active) | -72.9% (active) | -47.9% (active) | -87.7% (active) | -37.5% (active) | -45.4% (active) | -86.6% (active) | -75.2% (active) | -63.7% (active) |
| CCN(CC)CCOc1nc2c3ccc(Cl)cc3nn2c2ccccc12 | 34.5% | 47.1% | 29.2% | 42.3% | 11.4% | -3.36% (active) |  | 16.3% | 23.6% | 4.4% (active) | 26.4% | 1.82% (active) | 35.8% | 21.3% | 7.71% (active) | 44.6% | 29% | 17.8% | 16.1% | 44.5% |
| C=CC(C)(O)CC/C=C(\CO)C(=O)OC1C(C)OC(O[C@](C)(C=C)CC/C=C(\CO)C(=O)O[C@H]2C[C@@]3(C(=O)OC4OC(CO)C(O)C(O)C4OC4OC(C)C(OC5OC(CO)C(O)C5O)C(OC5OC(CO)C(O)C(O)C5O)C4O)C(CC2(C)C)C2=CCC4[C@@]5(C)CC[C@H](OC6OC(COC7OC(C)C(O)C(O)C7OC7OCC(O)C(O)C7O)C(O)C(O)C6NC(C)=O)C(C)(C)C5CC[C@@]4(C)[C@]2(C)C[C@H]3O)C(O)C1O (stereo not given in full) | 11.9% | 2.06% (active) | -78.4% (active) | -66.9% (active) | 57.8% | -46.2% (active) |  | -37.5% (active) | -77.5% (active) | -69.3% (active) | -91.2% (active) | 22.8% | -56.2% (active) | -29.8% (active) | -31.3% (active) | -53.4% (active) | -59.4% (active) | 6.98% (active) | -53.5% (active) | -34.1% (active) |
| CCn1cc(C(=O)N/N=C/c2ccc(Br)cc2)c(=O)c2cc(F)c(N3CCNC(C)C3)c(F)c21 (stereo not given) | 91% | 97.3% | 85.8% | 88.8% | -50.8% (active) | 61.2% |  | 45.3% | 63.9% | 32.1% | 31.4% | -12.6% (active) | 58.7% | 54.8% | 61.3% | 62.6% | 74.5% | 71.4% | 104% | 42.7% |
| CCCCNC1=C(OCC)C(=O)c2ccccc2C1=O | 83.5% | 105% | 103% | 125% | 92.6% |  | 98.4% | 99.2% | 94.8% | 116% | 104% | 126% | 121% | 98.9% | 92.8% | 97.3% | 103% | 112% | 95.7% | 95.5% |
| COc1cccc(/C=C/C(=O)c2cc3c(N)c(C(=O)Nc4cccc(Cl)c4C)sc3nc2C)c1 | 20.4% | -23.6% (active) | 7.75% (active) | -24.1% (active) | -23.5% (active) |  | -69.7% (active) | 3.76% (active) | -43.8% (active) | -27.1% (active) | 4.37% (active) | 11% | 14.7% | -26.5% (active) | -71% (active) | 10.1% | 5.12% (active) | -36% (active) | 57.4% | -28.4% (active) |
| CN1CCN(c2ccc3c(c2)nc(NNC(=O)c2cnccn2)c2cccn23)CC1 | 34.1% | 38% | 21.5% | 25.1% | 9.73% (active) |  | 15.7% | 21.9% | 17.6% | 3.54% (active) | 27.3% | 14.5% | 36.9% | 34.1% | 48.6% | 25.9% | 10.4% | 15.2% | 46.6% | 18.2% |
| COC(=O)C1=C(C)NC(C)=C(C(=O)OCC(C)C)C1c1ccccc1[N+](=O)[O-] (stereo not given) | 58.4% | 93.1% | 65.4% | 79.1% | 49.5% |  | 25.4% | 65.4% | 59% | 91.1% | 50.6% | 18.2% | 86.1% | 55% | 70.2% | 66.6% | 56.9% | 65.6% | 81.6% | 51.1% |
| CCOC(=O)c1c(NC(=O)c2ccc(OC)cc2)sc2c(CN(C)C)c(O)ccc12 | 90.6% | 101% | 89.6% | 85% | 60% |  | 75.1% | 74% | 63.4% | 55.3% | 84.3% | 24.1% | -57.5% (active) | 79.1% | 53.6% | 98% | 82.3% | 68.8% | -58% (active) | -69.4% (active) |
| CCCCn1sc(=O)n(Cc2ccc(CNC(=O)OCc3ccc4c(Cl)cc(Cl)c(O)c4n3)cc2)c1=O | 75.3% | 73.2% | 61.5% | 40.4% | 26.5% |  | 69.9% | 48.7% | 67.9% | 98.1% | 58.5% | 42.9% | 73% | 84.4% | 74.3% | 67.1% | 34.5% | 78% | 97.6% | 60.7% |
| Cc1c2cnccc2c(C)c2c1c1cc(C3OCCCO3)ccc1n2C | -31.9% (active) | -4.43% (active) | -2.25% (active) | -13% (active) | 0.184% (active) |  | -41.6% (active) | 2.33% (active) | 11.8% | -17.6% (active) | 3.92% (active) | 3.75% (active) | -62.9% (active) | -26.1% (active) | -78.9% (active) | 1.29% (active) | 0.404% (active) | -55.1% (active) | -25.8% (active) | -79.8% (active) |
| CCCCSCC(=O)c1ccccc1 | 86.2% | 99.6% | 89.7% | 80.9% | 109% |  | 58.2% | 78.1% | 99.8% | 100% | 103% | 97.3% | 89.6% | 102% | 114% | 97.1% | 105% | 98.4% | 80.9% | 99.4% |
| O=C(/C=C\c1ccco1)/C=C/c1ccco1 | 98.6% | 98.6% | 117% | 98.1% | 116% | 107% |  | 102% | 110% | 106% | 106% | 111% | 112% | 93.4% | 100% | 113% | 101% | 108% | 100% | 105% |
| CCCCCCC(=O)Nc1ncc(Cc2ccc(C)cc2)s1 | 59.3% | 64.1% | 58.4% | 40.3% | 23.4% |  | 22.2% | 47.5% | 46% | 16.5% | 42.2% | 24.2% | 58.6% | 59.9% | -7.29% (active) | 58.1% | 34.6% | 20.6% | 55.2% | 31.6% |
